The list is not random: actives were taken first. Their share in the collection is about 28%.
CD11b adhes inh: inhibitors of CD11b/CD18 adhesion to fibrinogen, primary screen, K562 cells, luminescence; actives 0.54% (n = 93,000); Integrin beta-2 (Homo sapiens) + Integrin alpha-M (Homo sapiens), P05107+P11215; inhibition, % at 10 µM; ATPlite luminescence; Mn2+ added to activate the integrin;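 active = primary inhibition of 50% or more at 10 µM, then 40% or more on retest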
CYP2C9 activ: human CYP2C9 activators, primary screen, biochemical, luminescence; Cytochrome P450 2C9 (Homo sapiens), P11712; recombinant CYP2C9, luciferin-H conversion; active compounds read high; factor 1 = untreated enzyme, 0 = blocked; activation factor at 5 µM; actives 1.4% (n = 96,000);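 active = activation factor of 2 or more for CYP2C9 at a 5 µM dose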
CYP2C9 inh: blockers of cytochrome P450 2C9 activity – biochemical, luminescence, ADME assay, primary screen. inhibition, % at 5 µM. actives 20% (n = 96,000). P11712. CYP2C9 Supersomes, luciferin-H conversion;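 active = blocking of liver enzyme CYP2C9 beyond about 50% at 5 µM, limit read from the data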
CYP2C19 inh: blockers of cytochrome P450 2C19 activity – biochemical, luminescence, ADME assay, primary screen. P33261. actives 21% (n = 96,000). CYP2C19 Supersomes, luciferin-H EGE luminescence, 30 min. AID 778, 2007. inhibition, % at 5 µM;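 active = CYP2C19 inhibition above a set limit at 5 µM in the primary screen, cut at about 50% in these data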
Target sequence (P33261 whole entry, looked up): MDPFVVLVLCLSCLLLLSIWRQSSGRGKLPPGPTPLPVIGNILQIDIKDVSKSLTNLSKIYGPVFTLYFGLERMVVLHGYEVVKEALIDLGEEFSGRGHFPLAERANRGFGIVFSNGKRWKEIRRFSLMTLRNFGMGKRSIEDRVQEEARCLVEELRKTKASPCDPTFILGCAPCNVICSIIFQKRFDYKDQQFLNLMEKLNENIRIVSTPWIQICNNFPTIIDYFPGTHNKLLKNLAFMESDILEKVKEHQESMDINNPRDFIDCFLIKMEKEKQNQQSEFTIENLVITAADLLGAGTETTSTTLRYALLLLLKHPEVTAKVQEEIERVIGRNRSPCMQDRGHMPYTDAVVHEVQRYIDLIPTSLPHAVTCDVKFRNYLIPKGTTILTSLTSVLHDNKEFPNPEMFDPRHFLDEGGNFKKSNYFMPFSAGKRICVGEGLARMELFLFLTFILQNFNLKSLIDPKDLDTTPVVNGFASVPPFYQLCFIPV
CYP2C19 act: human CYP2C19 activators, primary screen, biochemical, luminescence | recombinant CYP2C19, luciferin-H EGE luminescence; active compounds read high; 0 = fully inhibited enzyme, 1 = untreated enzyme | activation factor at 5 µM | 96,000 tested, under 10 active;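 active = activation factor of at least 2 at 5 µM in the primary screen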
CD11b adhes enh: enhancers of CD11b/CD18 adhesion to fibrinogen, primary screen, K562 cells, luminescence; Integrin beta-2 (Homo sapiens) + Integrin alpha-M (Homo sapiens), P05107+P11215; ATPlite luminescence; activation, % at 10 µM; actives 0.07% (n = 93,000);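 active = 10 µM primary screen giving 50% or more activity, confirmed by 40% or more on retest at that dose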
Large screens that a line does not name were inactive.

O=C(N1CCOCC1)N(Cc1ccco1)CC1CCCO1 (stereo not drawn)	none
COc1ccc(CNC(=O)Cn2c(=O)oc3ccccc32)cc1OC	none
CCCC(=O)Nc1cccc(C(=O)Nc2nccs2)c1	CYP2C9 inh 55.1
O=C(CSCc1cccc(Br)c1)N=Nc1c(O)[nH]c2ccccc12	none (no result: CD11b adhes inh, CD11b adhes enh)
COc1cc2cc(CN(C(=O)Nc3ccccc3)C3CCCC3)c(=O)[nH]c2cc1OC	CYP2C9 inh 55.1
COC(=O)c1ccc(NC(=S)NCCc2ccccc2C)cc1	none (no result: CYP2C9 activ, CYP2C9 inh, CYP2C19 inh, CYP2C19 act)
CCCc1nc2ccccc2c(C(=O)OCC(=O)Nc2ccc(S(=O)(=O)N3CCOCC3)cc2)c1CC	CYP2C9 inh 76
CC(=O)N1C(=O)C2(C(C#N)=C(N)Oc3c2c(C)nn3-c2ccccc2)c2ccccc21 (stereo not drawn)	CYP2C9 inh 81.4
CCCn1c(NCc2ccc(C)o2)nc2ccccc21	none
COc1ccc(Cl)cc1NC(=O)COc1cccc(-n2cnnn2)c1	CYP2C9 activ 3.3
CCN(CC)C(=O)CSc1nc2ncc(Br)cc2[nH]1	CYP2C19 inh 69
CC1(c2ccccc2)NC(=O)N(CC(=O)Nc2cccc(C#N)c2)C1=O (stereo not drawn)	CYP2C9 inh 73
CCOC(=O)C1CCN(C(c2cccnc2)c2c(NC(=O)c3ccco3)sc(C)c2C)CC1 (stereo not drawn)	CYP2C9 inh 82, CYP2C19 inh 60
CCOC(=O)c1c(-c2ccc(F)cc2)csc1NC(=O)c1c(-c2ccccc2)noc1C	none (no result: CYP2C9 activ, CYP2C9 inh, CYP2C19 inh, CYP2C19 act)
Cc1cc(-c2ccccc2)nc2[nH]n(-c3ccccc3)c(=O)c12	CYP2C9 inh 58.8
CC1CCc2c(sc3ncn4c(SCC(=O)NCc5ccco5)nnc4c23)C1 (stereo not drawn)	CYP2C9 inh 58
COc1ccc(C2c3c(oc4ccc(Cl)cc4c3=O)C(=O)N2Cc2ccco2)cc1OC (stereo not drawn)	none
COc1ccc(CNc2nc3c(c(=O)n(Cc4ccc(F)cc4)c(=O)n3C)n2C)cc1	CYP2C9 inh 81, CYP2C19 inh 91
Cc1cc(C)c(NC(=O)c2ccc(S(=O)(=O)N3CCOCC3)cc2)c(C)c1	none
O=C(NCc1ccccc1)NC(=O)c1ccccc1	none
CCC(=O)N=c1sc2c(C)cc(C)cc2n1CC(=O)OC	none
COc1ccc(CNC(=O)C2CCCN(S(=O)(=O)c3c(C)nn(C)c3C)C2)cc1 (stereo not drawn)	none
CCCn1c(CC)nc([N+](=O)[O-])c1Sc1ccc(F)cc1	none (no result: CD11b adhes inh, CD11b adhes enh)
Cc1cc2ncn(C3CC(=O)N(Cc4ccccc4)C3=O)c2cc1C (stereo not drawn)	none
CC(C)(C)n1nnnc1C(c1cccs1)N1CCN(c2ccccc2)CC1 (stereo not drawn)	CYP2C9 inh 79.0
O=C(O)c1ccc(NS(=O)(=O)c2ccc(Cl)cc2)cc1	none
Cn1cccc1CC(=O)N/N=C/c1cccc2ccccc12	none
CCOC(=O)CSc1nc2ccccc2c(=O)n1CC	none
CC(C)(C)C(=O)c1cn(CC(=O)NCc2ccc3c(c2)OCO3)c2ccccc12	CYP2C9 inh 50, CYP2C19 inh 53
Cc1cc2c(cc1C)CSC(c1ccccc1O)SC2	none
Cc1cc(C)n(-c2nc(SCCN(C)C)c3c4c(sc3n2)COC(C)(C)C4)n1	none
CCC(C)(C)n1nnnc1C(c1ccncc1)N1CCN(c2cccc(OC)c2)CC1 (stereo not drawn)	CYP2C9 inh 91.5, CYP2C19 inh 84.1
CCOc1ccc(NC(=O)c2ccc(OC)cc2)cc1	none
CC1(c2ccc3noc(-c4ccccc4)c3c2)OCCO1	CYP2C19 inh 50.3
CC1(C)Cc2c(sc3nc4n(c(=N)c23)CCC4)CO1	none
COc1ccc(CNC(=S)Nc2cc(C)ccc2C)cc1	CYP2C19 inh 97.7
